High-throughput results deposited in PubChem BioAssay by several laboratories.
This is a sample that favours compounds with a hit; in the whole collection about 4.6% have one here.
PfHsp90 set2 – reduces growth (ATP signal) of yeast expressing P. falciparum Hsp90; S. cerevisiae expressing PfHsp90, BacTiter-Glo ATP, 48 h; yeast lacking PDR1 and PDR3 efflux regulators; inhibition, % at 9.4 µM; 310,000 compounds, 0.32% hits; AID 504621;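 active = every replicate shows inhibition above about 80%, whatever the replicate mean, limit read from the data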;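 also: 0% = DMSO neutral controls and 100% = 20 µM radicicol positive controls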
tim23-1 inh – growth inhibitors of tim23-1 mutant yeast. 330,000 compounds, 1.3% hits. inhibition, % at 20 µM. S. cerevisiae tim23-1 growth, BacTiter-Glo luminescence, 24 h;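 active = growth inhibition of the mutant yeast at or above 50%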;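 also: temperature-sensitive mutant grown at 25 °C; plate controls were DMSO-treated mutant yeast for no effect and medium wells lacking yeast for full effect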
tim10-1 inh – inhibits growth of tim10-1 mutant yeast. S. cerevisiae tim10-1 ts strain growth, BacTiter-Glo, 24 h. inhibition, % at 20 µM. 330,000 compounds, 2.2% hits. AID 463190;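 active = inhibition of at least 40%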;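 also: mutant grown at 25 °C; 0% = DMSO wells with yeast and 100% = wells holding no yeast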
SKKanGAS inh – blocks kanamycin growth of S. pyogenes SKKanGAS strain; BacTiter-Glo, 6 h; inhibition, % at 7.5 µM; 300,000 compounds, 1.3% hits; AID 1662;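 active = mean replicate score, as percent of positive control median, at least 50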;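 also: strain carries kanamycin resistance gene driven by streptokinase promoter and grows in 40 µg/ml kanamycin; loss of luminescence reflects streptokinase promoter inhibition or plain growth inhibition; 0% = median of DMSO wells and 100% = positive control at its reference dose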
NALP3 yeast inh – blocks the NALP3 inflammasome reconstituted in yeast | 330,000 compounds, 0.39% hits | Yeast reconstituted NLRP3/ASC/caspase-1, beta-gal luminescence, 24 h | inhibition, % at 10 µM;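 active = inhibition of 50% or more; inactive = inhibition below 50%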;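 also: plate controls were induced DMSO wells for no effect and uninduced yeast grown without galactose for full effect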
TIM10 inh – growth inhibitors of TIM10 yeast strain; S. cerevisiae TIM10 strain growth, BacTiter-Glo luminescence, 24 h; inhibition, % at 10 µM; 330,000 compounds, 1.4% hits;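 active = inhibition of 40% or more at the single tested concentration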;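 also: wild-type TIM10 isogenic control strain grown at permissive 25 °C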
tim10-1 conf – tim10-1 yeast growth inhibition, confirmed. shares compounds with tim10-1 inh. 7,400 compounds, 56% hits. S. cerevisiae tim10-1 ts strain growth, BacTiter-Glo, 24 h. inhibition, % at 20 µM. AID 463213;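 active = inhibition of yeast growth at or above a set limit in either of two repeat tests at 20 µM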;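 also: tim10-1 mutant grown at permissive 25 °C to find synthetic lethal compounds; 0% = DMSO yeast wells and 100% = medium wells without yeast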
TIM10 conf – TIM10 yeast growth inhibition, confirmed. shares compounds with TIM10 inh. S. cerevisiae tim10 strain growth, BacTiter-Glo luminescence, 24 h. inhibition, % at 10 µM. 4,600 compounds, 63% hits. AID 463215;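 active = inhibition of yeast growth at or above a set limit in either of two replicates at 10 µM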;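 also: this counterscreen used the strain with wild-type TIM10; 0% = yeast with DMSO and 100% = medium wells lacking yeast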
tim23-1 confirm – confirmation of tim23-1 mutant yeast growth inhibitors; S. cerevisiae tim23-1 growth, BacTiter-Glo luminescence, 24 h; shares compounds with tim23-1 inh; 4,400 compounds, 83% hits; inhibition, % at 20 µM;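 active = inhibition above about 39% in either of two replicate wells at 20 µM, limit read from the data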;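 also: temperature-sensitive tim23-1 mutant grown at 25 °C; 0% = DMSO wells with yeast and 100% = medium wells without yeast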
An asterisk follows results filed as active; · = not tested or not shown.

SMILES	PfHsp90 set2	tim23-1 inh	tim10-1 inh	SKKanGAS inh	NALP3 yeast inh	TIM10 inh	tim10-1 conf	tim23-1 confirm	others
COCCN1C(=O)N(c2cccc(C)c2)C(=O)C1CC(=O)Nc1cc(OC)cc(OC)c1 (configuration not stated)	3.1	1.3	-1.2	-2.2	16.8	3.7	·	·
COc1cccc(CNc2cccc3cccnc23)c1O	-12.7	31.7	36.1	-1.8	21.2	30.4	·	·
O=C(Nc1cccc(-c2nnc(-c3ccccc3)o2)c1)C1CC1	5.2	60.0*	41.4*	7.9	23.9	26.8	19.9	75.5*
COC(=O)C1=C(C)OC(N)=C(C#N)C1c1cc2cccc(C)c2nc1Cl (configuration not stated)	·	63.9*	43.7*	-5.4	23.2	28.9	29.0	58.1*
CCOc1ccc(Br)cc1C1=NN(C(C)=O)C(c2ccc([N+](=O)[O-])s2)O1 (configuration not stated)	107.6*	82.6*	63.9*	8.5	15.8	45.2*	71.2*	65.2*	TIM10 conf=55.2*
C=COCCNC(=S)N1CCOCCOCCN(C(=S)NCCOC=C)CCOCC1	5.9	12.2	11.1	-1.1	5.6	-6.4	·	·
CCOc1ccc(Oc2cc(NC(=O)c3ccco3)cc([N+](=O)[O-])c2)cc1	-7.0	·	·	·	·	·	·	·
COc1ccc2c(c1)CC/C2=N\OC(=O)c1ccccc1C	15.2	69.9*	42.9*	16.9	37.3	72.6*	31.0	75.0*	TIM10 conf=86.8*
Nc1ccc(-c2cc3ccccc3oc2=O)cc1	4.3	-2.3	-4.7	-2.7	35.9	-11.5	·	·
O=C(CSc1nncc2ccccc12)Nc1ccc(C(=O)O)cc1	-5.8	17.1	15.8	-3.2	16.7	10.3	·	·
CCOC(=O)c1ccsc1NC(=O)CCS(=O)(=O)c1ccccc1	-15.2	62.5*	53.6*	17.0	-1.8	42.8*	42.1*	51.3*	TIM10 conf=38.0*
O=C(ONC1=NCCCCC1)c1ccc(Cl)cc1	62.2	60.8*	52.2*	-6.6	27.1	87.4*	37.6*	41.1*	TIM10 conf=84.2*
Cc1cccc(C)c1NC(=O)C(C)N1CCCC1 (configuration not stated)	0.6	-16.2	2.8	-21.2	7.1	-9.8	·	·
CSc1ncccc1C(=O)OCC(=O)NC1CCC(C)CC1 (configuration not stated)	-18.9	16.1	-4.1	·	26.1	-12.3	·	·
COc1ccc(/C=C/C(=O)c2c(O)ccc3c(C)cc(=O)oc23)cc1	-18.4	50.1*	51.1*	23.3	15.7	55.3*	46.9*	60.2*	TIM10 conf=57.1*
Cc1ccc(N2CCN(C(=S)c3ccc(N(C)C)cc3)CC2)cc1	-3.9	31.5	22.9	-6.4	3.4	27.3	·	·
CCN(CC)c1ccc2c(c1)oc(=O)c1c(Cl)cc(=O)oc12	-21.4	73.4*	77.7*	14.4	6.4	88.8*	82.0*	81.2*	TIM10 conf=61.0*
COc1ccccc1NC(=O)Nc1nc(CC(=O)Nc2ccc(N(C)C)cc2)cs1	18.0	-9.2	-15.6	8.5	17.2	-11.5	·	·
CCN(CC)c1ccc2c(Cl)c(Br)c(=O)oc2c1	·	63.9*	60.3*	-6.0	6.0	72.2*	58.8*	77.9*	TIM10 conf=67.8*
Cc1occc1-c1nnc(-c2cc([N+](=O)[O-])cc([N+](=O)[O-])c2)o1	106.4*	82.6*	73.4*	9.3	27.5	56.0*	68.8*	69.3*	TIM10 conf=52.0*
CSc1nc2nccc(-c3ccc(Oc4ccccc4)cc3)n2n1	-33.1	8.2	-9.2	·	17.8	-9.5	·	·
CC(C)(C)[C@H]1COC(=O)[C@H](NC(=O)OCC2c3ccccc3-c3ccccc32)C/C=C\C[C@@H](CC(=O)N[C@@H](CO)Cc2ccccc2)C(=O)N1	37.3	16.7	10.5	·	-1.6	6.4	·	·
Cc1ccc(S(=O)(=O)N2C(=O)CCC2C(=O)O/N=C(\N)c2cccc([N+](=O)[O-])c2)cc1 (configuration not stated)	-6.4	16.1	0.0	1.7	0.8	5.7	·	·
CCOC(=O)CC1COc2ccccc2N1C(=O)c1cccc([N+](=O)[O-])c1 (configuration not stated)	11.8	21.1	17.8	-0.5	22.2	15.6	·	·
COc1ccc([C@H]2Oc3cc(O)cc(O)c3C(=O)C2[C@@H]2C(=O)c3c(O)cc(O)cc3O[C@@H]2c2ccc(OC)cc2)cc1 (some centres not stated)	·	60.5*	48.6*	100.2*	2.7	14.7	46.5*	48.9*
SMILES	PfHsp90 set2	tim23-1 inh	tim10-1 inh	SKKanGAS inh	NALP3 yeast inh	TIM10 inh	tim10-1 conf	tim23-1 confirm	others
Cc1ccc(-n2c(SCC(N)=O)nc3c(c2=O)C2(CCCC2)Cc2ccccc2-3)cc1	12.2	51.9*	49.3*	17.8	5.8	31.8	36.3*	44.5*
N#C/C(=C\c1cccnc1)C(=O)Nc1cccc2ccccc12	21.0	77.4*	61.3*	13.9	10.6	59.7*	57.9*	78.3*	TIM10 conf=72.8*
Cc1ccc2nc(-c3ccccc3)cc(C(=O)N(C)CC(=O)Nc3ccccc3Br)c2c1	-9.1	29.3	20.8	2.5	28.6	2.9	·	·
C=C(C)C1Cc2nc(N)nc(C)c2C1 (configuration not stated)	-10.6	-7.6	3.3	-3.4	-1.1	4.4	·	·
Cc1ccc(C(=O)C(C)OC(=O)CN2C(=O)NC3(CCCC3)C2=O)cc1C (configuration not stated)	-19.8	7.1	4.0	-5.4	20.0	1.0	·	·
CC(=O)/C(=C/c1ccccc1)C(=O)Nc1ccccc1C	-83.3	68.0*	61.2*	-22.4	36.4	72.1*	52.0*	53.8*	TIM10 conf=63.5*
Cc1nn(-c2ccccc2)c(Cl)c1/C=C1\C(=O)N(C)C(=S)N1C	37.1	4.7	20.5	32.7	12.9	-5.8	·	·
Cc1onc(C(=O)Nc2c(C)n(C)n(-c3ccccc3)c2=O)c1[N+](=O)[O-]	7.2	13.5	5.9	-6.7	-0.7	11.5	·	·
CCOc1ccc(NC2OCC(O)C(O)C2O)c([N+](=O)[O-])c1 (configuration not stated)	9.4	3.0	2.4	6.6	20.3	4.0	·	·
COc1ccc(NC2CC(=O)N(c3cc([N+](=O)[O-])ccc3C)C2=O)cc1 (configuration not stated)	·	13.1	11.3	6.2	0.1	-2.3	·	·
Cc1ccc(C(C[N+](=O)[O-])n2nc(C)cc2C)cc1 (configuration not stated)	7.5	80.1*	52.6*	21.6	32.3	22.5	35.8*	72.7*
O=C1c2ccccc2C(=O)c2c1oc(C(F)(F)F)c2C(=O)c1ccccc1	-84.9	80.1*	80.1*	106.0*	3.7	77.8*	72.5*	76.2*	TIM10 conf=92.5*
CS(=O)(=O)c1ccc(C(=O)NCCN2C(=O)S/C(=C\c3cccnc3)C2=O)cc1[N+](=O)[O-]	-3.8	-5.5	-2.7	16.4	8.4	0.2	·	·
O=S(=O)(/N=C(/Nc1cccc2ccccc12)c1ccccc1)c1ccc(F)cc1	6.3	26.3	33.9	1.5	-2.8	9.6	·	·
COc1cc(C(=O)N/N=C/c2coc3ccc(Cl)cc3c2=O)ccc1O	15.7	80.8*	52.0*	-9.8	11.7	34.7	7.9	48.6*
